High-throughput results: PubChem BioAssay, National Center for Advancing Translational Sciences (NCATS)
Shown are actives, neighbours in structure and some others; about 4.1% of the full set was active somewhere.
AmpC no deterg – blocks E. coli AmpC beta-lactamase in detergent-free assay. AmpC nitrocefin hydrolysis, absorbance 480 nm, 0.0001% Triton. P00811. 0.52% of 330,000 active. Potency, µM (doses to about 57.1 µM), without a hit: at the top dose activity change, negative = inhibition, actives largely listed as inhibitors;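 also: plate controls were no compound for no effect and no enzyme for full effect; nearly all actives have a fitted effect of over 20% in size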
Target sequence (P00811 whole entry, looked up): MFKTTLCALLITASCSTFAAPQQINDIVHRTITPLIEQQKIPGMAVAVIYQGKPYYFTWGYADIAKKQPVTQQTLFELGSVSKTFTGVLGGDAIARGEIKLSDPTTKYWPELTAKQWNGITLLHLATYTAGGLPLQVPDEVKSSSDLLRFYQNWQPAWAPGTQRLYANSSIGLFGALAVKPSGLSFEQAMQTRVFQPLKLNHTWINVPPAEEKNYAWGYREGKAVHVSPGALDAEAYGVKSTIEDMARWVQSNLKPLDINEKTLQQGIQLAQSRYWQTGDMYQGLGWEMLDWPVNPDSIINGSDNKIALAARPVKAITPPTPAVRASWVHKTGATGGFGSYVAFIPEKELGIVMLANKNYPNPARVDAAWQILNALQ
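20 mM phosphate pH 7.0 + 0.01% (detergent screen) or 0.0001% Triton X-100; 5.3 nM AmpC reagent; cpd preinc 15 min RT; nitrocefin (800 uM stock) to start; A480 q20 s × 4 min; Activity was normalised to no-enzyme and no-compound control wells.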
Sm TGR block – blocks Schistosoma mansoni thioredoxin glutathione reductase; Potency, µM (series often up to 114 µM), for the others: at the top dose activity change, negative = inhibition, actives largely listed as inhibitors; 3% of 360,000 active; Q962Y6; AID 485364; purified TGR, DTNB reduction, TNB absorbance 405 nm; also: nearly all actives have a fitted effect of over 60% in size
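TGR 20 nM + NADPH 100 uM (dispensed conc.), cpd preinc 15 min RT; start with NADPH (500 uM addition) then DTNB (15 mM addition). Kinetic TNB absorbance, 405 nm filter. Four-parameter Hill fit across titration.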
FMDV inh – antivirals against foot and mouth disease virus | 1.2% of 410,000 active | Potency, µM (top dose mostly 57.9 µM), inactives show top-dose activity change, negative = inhibition, actives largely listed as inhibitors | FMDV antiviral cell-based qHTS; calls by dose curve; tested in HEK293T cells; also: read-out not given here; nearly all actives have a fitted effect of over 45% in size
AMA1 RON2 block – inhibitors of Plasmodium falciparum AMA1-RON2 interaction; Potency, µM (titrated, usually from 58.2 µM), inactives show at the top dose activity change, negative = inhibition, actives largely listed as inhibitors; AlphaScreen AMA1-biotinylated RON2 peptide binding; AID 720542; 0.2% of 360,000 active;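 also: 0% = vehicle wells and -100% = peptide control; nearly all actives have a fitted effect of over 45% in size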
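AMA1 (3D7) with his tag at 25 nM final met compounds first, then biotinylated RON2 peptide at 25 nM; detection used donor plus acceptor beads, 10 µg/mL apiece, read by AlphaScreen after 30 min at room temperature.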
AmpC detergent – inhibitors of E. coli AmpC beta-lactamase with detergent; P00811; AmpC hydrolysis of nitrocefin, absorbance 480 nm, 0.01% Triton; Potency, µM (series often up to 114 µM), for the others: at the highest dose activity change, negative = inhibition, hits mostly inhibitors; 0.041% of 370,000 active;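 also: 0% = no-compound wells and -100% = no-enzyme wells; nearly all actives have a fitted effect of over 25% in size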
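AmpC (5.3 nM in the dispensed reagent) in 20 mM phosphate pH 7.0 with 0.01% (detergent screen) or 0.0001% Triton X-100 was preincubated with compounds for 15 min at room temperature. Nitrocefin was then added from an 800 uM solution, and hydrolysis was followed at 480 nm.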
* marks the source's active call; other numbers are inactive results; ? = inconclusive; nt = not tested or not shown; ! = a repeat was not active. Unless noted, calls follow the shape of the dose curve; as a rule, active = well fitted curve in the direction sought with a large enough effect; inconclusive = small, poorly fitted or top-dose-only effect, or another doubt; inactive = no such curve, though single readings can be large; an effect the other way counts as inactive or inconclusive. Unless noted, % is scaled to controls: 0 for no effect and ±100 for the full control effect; potency is read from the fitted curve at half-maximal effect.

SMILES	AmpC no deterg	Sm TGR block	FMDV inh	AMA1 RON2 block	AmpC detergent
Cn1cccc1/C=C1/C(=O)NC(=S)N(Cc2ccc(F)cc2)C1=O	?	25µM*	28µM*	-7%	4%
N#Cc1c(-c2ccccc2)cc(-c2ccco2)c(C#N)c1N	14µM*	2.8µM*	nt	nt	-5%
CCC(OCC(O)CN1CCN(CCN2C(=O)c3cccc4cccc(c34)C2=O)CC1)c1ccccc1 (stereo not drawn)	172%	-9%	28µM*	?	?
Cc1ccccc1N1CC(c2nnc(NC(=O)c3ccco3)s2)CC1=O (stereo not drawn)	nt	-10%	0%	nt	-6%
CCc1nnc(SC(CC)C(=O)Nc2cc(C)ccc2C)c2cc3occc3n12 (stereo not drawn)	nt	-2%	-22%	nt	-3%
CNC(=O)OCc1nc(SSC(C)(C)C)n(C)c1COC(=O)NC	nt	nt	35µM*	7%	nt
COc1ccc(CNC(=O)[C@H](C)N2C(=O)N3CCc4c([nH]c5ccccc45)[C@@]3(C)C2=O)cc1OC	44%	8%	32µM*	-18%	0%
Cc1cc(C(=O)Nc2c(C)nc3ccccn3c2=O)ccc1[N+](=O)[O-]	nt	-6%	-11%	nt	-9%
Cc1ccc(CNS(=O)(=O)c2c(C(=O)N3CCCCC3)c(C)n(C)c2C)o1	0%	35µM*	32%	-1%	-10%
CN(C1=C(NC(=O)c2ccc(Cl)cc2)C(=O)c2ccccc2C1=O)c1ccccc1	-18%	-25%	?	10µM*	-1%
O=C1CS/C(=N/N=C/c2ccccc2)N1c1ccc(O)cc1	-11%	5%	-20%	8%	?
CCCc1nc2sc3c(=O)[nH]cnc3c2c2c1CCCC2	-35%	-1%	nt	nt	-4%
COc1cc2c(cc1OC)C(c1ccc(-c3ccc(Cl)cc3Cl)o1)=NCC2	126%	-21%	14µM*	-15%	-6%
CCc1ccc(NC(=O)C2CCC(CNS(=O)(=O)c3ccc4c(c3)C(C)(C)C(=O)N4C)CC2)cc1 (stereo not drawn)	nt	-1%	-20%	nt	7%
Clc1nssc1=Nc1nncs1	-4%	50µM*	-25%	16%	1%
COc1ccc(C2C(C(C)=O)=C(C)Nc3ncnn32)cc1 (stereo not drawn)	-1%	35µM*	-1%	3%	-7%
COc1cccc(CNC(=O)C(=O)NCC(c2ccco2)S(=O)(=O)c2cccs2)c1 (stereo not drawn)	nt	4µM*	-29%	nt	0%
O=S(=O)(c1cccs1)N1CN(Cc2ccco2)c2nc3ccccc3nc21	-38%	?	8%	-15%	8%
COc1cc(OC)c(OC)cc1CN1CCCC(n2cc(C(=O)N3CCCCC3)nn2)C1 (stereo not drawn)	nt	nt	-6%	nt	nt
CCN(CC)C(=O)c1cccc(-c2csc(C(C)(O)c3ccccc3)n2)c1 (stereo not drawn)	nt	nt	?	-3%	nt
COC(=O)c1[nH]c2cc(C)ccc2c1NC(=O)CN1CCc2cc(OC)c(OC)cc2C1	120%	-11%	22µM*	-6%	-2%
O=C(NNC(=O)c1cc(-c2ccco2)nc2ccccc12)c1ccccc1	-30%	11µM*	13%	52%	-6%
Cc1ccc(CNC(=O)c2c(O)nc3ccccn3c2=O)cc1	nt	28%	-9%	nt	7%
O=C(Oc1ccc(NC2=C(Cl)C(=O)c3ccccc3C2=O)cc1)c1ccc([N+](=O)[O-])cc1	-22%	-16%	?	-12%	-5%
CCCN(CCC)C1CC(=O)N(Cc2ccccc2)C1=O (stereo not drawn)	7%	10µM*	-7%	8%	?
SMILES	AmpC no deterg	Sm TGR block	FMDV inh	AMA1 RON2 block	AmpC detergent
O=C(CCC1N=C2c3ccccc3N=C(SCc3cccc(F)c3)N2C1=O)NCc1ccc(F)cc1 (stereo not drawn)	nt	-1%	?	nt	-8%
COc1cc(CNc2ncc(-c3ccc(Br)cc3)n2C)cc(OC)c1O	2%	16µM*	-9%	-19%	-16%
NC(=O)c1ccc(N2CCN(S(=O)(=O)c3ccccc3)CC2)c([N+](=O)[O-])c1	-15%	-1%	16µM*	4%	-14%
Cc1c(CC(=O)NCCCC(=O)O)c(=O)oc2cc3c(cc12)CCC(C)(C)O3	-18%	-17%	6.3µM*	-5%	-3%
CCCOc1ccc(C(=O)C(CN2CCCC2)c2ccccc2)cc1 (stereo not drawn)	14%	-12%	18µM*	-7%	-8%
CCN(CC)c1ccc(NC(=O)c2cc3c(=O)n4cccc(C)c4nc3n2C)c(C)c1	nt	7%	-5%	nt	17%
COC(=O)/C(=C/c1c[nH]c2ccccc12)NC(C)=O	-14%	-4%	8%	-3%	-14%
